Screening results (PubChem BioAssay)
An excerpt weighted towards active compounds, which were near 0.4% of everything screened.
UDG counter – counter-screen for AID inhibitors: uracil-DNA glycosylase inhibition; FRET deamination/UDG coupled assay, UDG read, 4 h; Potency, µM (series often up to 115 µM), usual class: inhibitors; 0.14% of 91,000 active; AID 1347430; also: nearly all actives have a fitted effect of over 65% in size
AID inhibitor – activation induced cytidine deaminase inhibition. 0.32% of 91,000 active. Q9GZX7. Potency, µM (titrated, usually from 115 µM), most hits filed as inhibitors. AID deamination FRET fluorescence, UDG-coupled, 4 h; also: nearly all actives have a fitted effect of over 25% in size
Target sequence (Q9GZX7 whole entry, looked up): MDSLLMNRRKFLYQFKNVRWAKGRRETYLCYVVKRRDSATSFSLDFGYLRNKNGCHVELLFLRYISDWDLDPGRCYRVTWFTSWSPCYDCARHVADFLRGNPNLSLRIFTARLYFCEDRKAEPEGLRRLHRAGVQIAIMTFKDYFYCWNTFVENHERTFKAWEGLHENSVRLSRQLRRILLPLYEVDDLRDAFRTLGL
Numbers stand for hits; n = inactive; u = inconclusive; ! = a repeat was not active. Calls follow the shape of the dose curve; as a rule, active = well fitted curve in the direction sought with a large enough effect; inconclusive = small, poorly fitted or top-dose-only effect, or another doubt; inactive = no such curve, though single readings can be large; an effect the other way counts as inactive or inconclusive.

SMILES	UDG counter	AID inhibitor
O=C(NC1CCCCC1)c1ccc2c(c1)-c1ccccc1C2	n	n
COc1cccc(C2CC(=O)Nc3ccsc32)c1OCc1ccc(Cl)cc1 (configuration not stated)	n	u
Cc1ccc(CN(Cc2ccco2)C(=O)COc2c(C)cc(C)cc2C)cc1	n	u
Cc1ccc(CSc2nnnn2-c2c(C)n(C)n(-c3ccccc3)c2=O)cc1	n	n
CCC(C)(C)C1CCC(NC(=O)Cn2nc(C)c3ccccc3c2=O)CC1 (configuration not stated)	n	n
CCCCc1nc(CN2CCN(c3cccc(F)c3C#N)CC2)no1	89µM	u
Nc1nnnn1NCc1c(OCc2ccc(Cl)cc2Cl)ccc2ccccc12	n	n
O=C(Cc1csc(-c2cccs2)n1)NCc1ccc(F)cc1	n	n
CCOC(=O)N1CCc2c(sc(NCc3ccc(N(C)C)cc3)c2C(=O)Nc2ccc(OC)cc2)C1	n	50µM
COc1ccc(S(=O)(=O)N(CC(=O)Nc2cccc(C(F)(F)F)c2)c2ccc(C)cc2)cc1	n	25.1µM
Cn1ccc(NC(=O)CCc2nnc(-c3ccccc3)o2)n1	n	n
CCOc1ccc2nc(C)cc(Nc3ccccc3OCC)c2c1	u	79µM
N#Cc1ccc(NCc2ccccc2Cl)cc1	n	n
COc1ccc2c(CN3CCN(c4ccccc4O)CC3)cc(=O)oc2c1	n	n
Cc1cc(C)c(OCC(=O)N(Cc2ccco2)Cc2ccco2)c(C)c1	n	45µM
CC(C)C(=O)Nc1ccc(Cl)cc1F	n	n
Cc1ccc(-n2c(SCc3nc(-c4ccccc4C)no3)nnc2-c2ccncc2)cc1C	u	32µM
Clc1ccc(N=Cc2ccc3ccccc3c2)cc1Cl	n	n
Cn1c(-c2ccccc2)c(C(=O)CSc2ncc(C(F)(F)F)cc2Cl)c2ccccc21	n	n
Cc1ccc(-c2csc(CCn3nc(C)c4c(C(F)(F)F)cc(=O)[nH]c43)n2)cc1	n	n
CC(=O)C1=CC[C@H]2[C@@H]3CC[C@H]4C[C@@H](O)CC[C@]4(C)[C@H]3CC[C@]12C	n	n
O=c1[nH]c(SCc2ccc([N+](=O)[O-])cc2)nc2c1CCCC2	u	n
CCc1ccc(Nc2nnc(-n3nc(C)cc3C)c3ccccc23)cc1	n	n
Fc1ccc(C2C=C(c3ccccc3)NC(=S)N2)cc1 (configuration not stated)	n	n
COc1ccccc1Cc1nc2ccccc2nc1SCC(=O)N1CCCCC1	89.1µM	u
SMILES	UDG counter	AID inhibitor
Cc1cccc(OCC(=O)N(Cc2ccc(N(C)C)cc2)Cc2ccco2)c1C	n	u
CC(C)(C)c1ccc(-c2nc(SCCCOc3ccccc3)n3[nH]c(=O)cc3n2)cc1	n	79µM
CCCCOc1ccc(C(=O)N(Cc2ccc(C(C)C)cc2)C2CCS(=O)(=O)C2)cc1 (configuration not stated)	n	25.1µM
COc1ccc(CNC(=O)Nc2ccc3c(c2)N(C)C(=O)c2ccccc2S3)cc1OC	n	89µM
Cc1ccc(C)c(N2CCN(C(=O)c3cc4ccc5cccnc5c4[nH]3)CC2)c1	n	u
O=Cc1cc(Cc2ccccc2Cl)cc(Br)c1O	n	35µM
O=C(C1CC1)N(Cc1ccc2c(c1)CN(S(=O)(=O)c1cc(F)cc(F)c1)CCO2)c1ccccc1	n	n
Cc1ccc(OCCCSc2nc(-c3ccc(C(C)(C)C)cc3)nc3cc(=O)[nH]n23)cc1C	u	45µM
COc1ccc(NC(=O)CCS(=O)(=O)c2nc(-c3cccs3)cc(C(F)(F)F)n2)cc1	n	n
CCc1ccccc1N(C)C(=O)c1nn(C)c2c1CSc1ccccc1-2	n	u
CCOc1ccccc1OCCCCn1c(-c2ccc(Cl)cc2)nc2ccccc2c1=O	n	32µM
Cc1ccccc1-c1noc(CSc2nnc(-c3ccncc3)n2-c2ccc(F)cc2)n1	u	n
Cc1ccc(NC(=O)c2cccc(NC(=O)NC(C)C)c2)cc1Cl	n	n
CCCCC(=O)Nc1oc2c(C)cccc2c(=O)c1-c1ccccc1	79.4µM	n
COC(=O)C(C)N1C(=O)S/C(=C/c2ccc(Sc3ccccc3)cc2)C1=O (configuration not stated)	n	n
c1ccc(-c2noc(CSc3nnnn3C3CCCCC3)n2)cc1	89µM	n
COc1ccc(CNC(=O)c2ccc(-c3nc(CS(=O)c4ccc(C)cc4)c(C)o3)cc2)cc1 (configuration not stated)	89.1µM	u
Cc1cccc(C)c1NC(=O)COC(=O)c1ccc2c(c1)NC(=O)C(C)S2 (configuration not stated)	n	n
Cn1c(=O)[nH]c(=O)c2c1nc(CN1CCN(Cc3ccccc3)CC1)n2CCCO	n	n
N=C(N)c1cc(N)cc(C(=N)N)c1	n	n
CC(C)Oc1ccc(CNC(=O)C2CCCCN2S(=O)(=O)c2ccc(F)cc2)cc1 (configuration not stated)	89µM	u
Cc1ccc(Cl)cc1NC(=S)NCCSc1ccc(Cl)cc1	n	n
Cc1ccc(N2CCN(C(=O)c3c4c(nc5ccccc35)C(=O)N(C3CCCCC3)C4)CC2)c(C)c1	n	u
COc1cccc(CNC(=O)CC(c2ccc(C)cc2)N2Cc3ccccc3C2=O)c1 (configuration not stated)	n	u
Oc1ccc(NCc2ccccc2OCc2ccccc2Cl)cc1	n	31.6µM
SMILES	UDG counter	AID inhibitor
O=C(/C=C/Nc1cc(C(F)(F)F)cc(C(F)(F)F)c1)c1ccc(Cl)cc1Cl	n	n
COc1ccc(C2CC(=O)Nc3ccsc32)cc1OCC(N)=O (configuration not stated)	n	n
CCOc1ccc(-n2c(SCc3nc(-c4ccc(OC)cc4)no3)nnc2-c2ccncc2)cc1	79µM	u
Cc1ccc(C)c(N2CCN(C(=O)c3cccn4c(=O)c5ccccc5nc34)CC2)c1	n	n
N#C/C(=C/c1ccccc1OC(F)(F)F)c1ccccn1	n	n
Cc1cc(C)cc(CCCCCCCCCCCC(=O)O)c1	n	79.4µM
O=C1c2ccccc2C(=O)c2c(NCCc3ccc(O)cc3)ccc(NCCc3ccc(O)cc3)c21	n	u
NC(=O)COc1ccc(C2CC(=O)Nc3nc(N4CCCCC4)sc32)cc1 (configuration not stated)	n	22µM
COC(=O)c1ccc(COC(=O)Cc2ccc(Cl)cc2Cl)cc1	n	n
Cc1cccc(N2CCN(C(=O)c3c4c(nc5ccccc35)C(=O)N(C3CCCCC3)C4)CC2)c1C	n	28µM
Cc1ccc(Cn2ccnc2SCC(=O)Nc2ccc3c(c2)OCCO3)cc1	n	n
CCN(C)Cc1cccc(CNC(=O)Cc2cccc(C(F)(F)F)c2)c1	n	n
CC(C)(C)c1ccc(OCc2nc3ccccc3n2CCOc2ccccc2)cc1	n	32µM
CN(C)c1ccc(/C=N/Nc2ccc(F)cc2F)cc1	n	n
CCOC(=O)c1c(C)oc2nc(C)nc(N3CCN(c4cccc(C(F)(F)F)c4)CC3)c12	n	14µM
Cc1cc(C)n(-c2nc3ccccc3nc2N2CCN(S(=O)(=O)c3ccc4ccccc4c3)CC2)n1	89µM	n
CONC(=O)COc1ccc(C)cc1C	n	n
Cc1nn(-c2ccccc2)c(C)c1CN(C)C(=O)CNC(=O)c1ccc(C(F)(F)F)cc1	n	n
Cc1ccc(C(=O)c2cc3ccccc3o2)c(C)c1	n	n
